Experimental data reported in PubChem BioAssay (NCATS).
Records with an inconclusive call do not appear. Calls of active or inactive are those of the source. The call rests on the fitted dose curve; in most records, active means well fitted curve in the direction sought with a large enough effect; inconclusive means small, poorly fitted or top-dose-only effect, or another doubt; inactive means no such curve, though single readings can be large; an effect the other way counts as inactive or inconclusive.

Key:
[1] = tested on: KB-3-1; assay: Cytotoxic Profiling of Annotated Libraries Using Quantitative High-Throughput Screening (AID 1296008); settings: Five cell lines viability, CellTiter-Glo ATP luminescence, 48-72 h; max response: active compounds read low; further: nearly all actives have a fitted effect of over 60% in size; on max response: on the % scale 0 is the no-effect control and ±100 the full control effect
How it was run: (§1)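 Cells exposed to compounds for 48 or 72 hr at 37 degrees Celsius. Viability read as ATP-coupled luminescence with CellTiter-Glo after 10 min at room temperature.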

[2] = tested on: NIH3T3; assay: as above; settings: Five cell lines viability, CellTiter-Glo ATP luminescence, 48-72 h; max response: active compounds read low
How it was run: as §1

[3] = tested on: HACAT; assay: qHTS assay to identify novel small-molecules to repurpose for Merkel cell carcinoma treatment (AID 1296009); settings: MCC and control cell lines, CellTiter-Glo viability, 72 h; at 44.8 µM (top of the series) unless noted; further: nearly all actives have a fitted effect of over 60% in size
How it was run: (§2)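 CellTiter-Glo luminescence after 72 hr compound exposure at 37 degree celsius gave cell viability. Libraries NPC and MIPE were run as 8- and 11-point dose responses; RLUs normalized to DMSO (negative) and no-cell (cytotoxicity) controls.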

[4] = tested on: HEK293T; assay: as above; settings: MCC and control cell lines, CellTiter-Glo viability, 72 h; series mostly up to 44.8 µM
How it was run: as §2

[5] = tested on: NIH3T3; assay: as above; settings: MCC and control cell lines, CellTiter-Glo viability, 72 h; at 44.8 µM (top of the series) unless noted
How it was run: as §2

[6] = tested on: C33A; assay: Primary qHTS to identify gynecologic anti-cancer compounds using libraries of approved drugs and bioactive compounds (AID 1345084); settings: Gynecologic cancer cell panel viability, ATPlite luminescence, 48 h; series mostly up to 57.5 µM; further: on the % scale 0 is the no-effect control and ±100 the full control effect; nearly all actives have a fitted effect of over 55% in size
How it was run: (§3)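 Cytotoxicity screen measuring ATP content by luciferase luminescence. Each compound is applied at five concentrations for 48 h at 37 C with 5% CO2.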

[7] = tested on: CAOV3; assay: as above; settings: Gynecologic cancer cell panel viability, ATPlite luminescence, 48 h; series mostly up to 57.5 µM
How it was run: as §3

[8] = tested on: CASKI; assay: as above; settings: Gynecologic cancer cell panel viability, ATPlite luminescence, 48 h; series mostly up to 57.5 µM
How it was run: as §3

[9] = tested on: Es-2; assay: as above; settings: Gynecologic cancer cell panel viability, ATPlite luminescence, 48 h; series mostly up to 57.5 µM
How it was run: as §3

[10] = tested on: HeLa; assay: as above; settings: Gynecologic cancer cell panel viability, ATPlite luminescence, 48 h; series mostly up to 57.5 µM
How it was run: as §3

[11] = tested on: Hek293T; assay: as above; settings: Gynecologic cancer cell panel viability, ATPlite luminescence, 48 h, control line for the selectivity index; series mostly up to 57.5 µM
How it was run: as §3

[12] = tested on: JEG-3; assay: as above; settings: Gynecologic cancer cell panel viability, ATPlite luminescence, 48 h; series mostly up to 57.5 µM
How it was run: as §3

[13] = tested on: OV90; assay: as above; settings: Gynecologic cancer cell panel viability, ATPlite luminescence, 48 h; series mostly up to 57.5 µM
How it was run: as §3

[14] = tested on: PA-1; assay: as above; settings: Gynecologic cancer cell panel viability, ATPlite luminescence, 48 h; series mostly up to 57.5 µM
How it was run: as §3

CC(=O)N(O)CCCCCN1C(=O)CCC1=O
inactive: max response [1] 2.57% | outcome [2] | outcome [3] | Potency [4] | outcome [5] | Potency [6] | Potency [7] | Potency [8] | Potency [9] | Potency [10] | Potency [11] | Potency [12] | Potency [13] | Potency [14]

COc1cc(NC(=O)c2ccccn2)ccc1Cl
inactive: max response [1] -6.58% | outcome [2] | outcome [3] | Potency [4] | outcome [5] | Potency [6] | Potency [7] | Potency [8] | Potency [9] | Potency [10] | Potency [11] | Potency [12] | Potency [13] | Potency [14]

CCn1nnnc1NCc1ccc(C(C)C)cc1
inactive: max response [1] 2.69% | outcome [2] | outcome [3] | Potency [4] | outcome [5] | Potency [6] | Potency [7] | Potency [8] | Potency [9] | Potency [10] | Potency [11] | Potency [12] | Potency [13] | Potency [14]

C/C=C/C1=CC2=CC(=O)C(C)(O)C(OC(=O)c3c(C)cc(O)cc3O)C2CO1 (centres undefined)
inactive: max response [1] 2.68% | outcome [2] | outcome [3] | Potency [4] | outcome [5] | Potency [6] | Potency [7] | Potency [8] | Potency [9] | Potency [10] | Potency [11] | Potency [12] | Potency [13] | Potency [14]

CC1(C)CC[C@]2(C(=O)O[C@@H]3O[C@H](CO)[C@@H](O)[C@H](O)[C@H]3O)CC[C@]3(C)C(=CCC4[C@@]5(C)C[C@@H](O)[C@H](O)C(CO)(CO)C5CC[C@]43C)C2[C@@H]1O (some centres undefined)
inactive: max response [1] 8.19% | outcome [2] | outcome [3] inactive [at 17.4 µM] | Potency [4] | outcome [5] inactive [at 17.4 µM] | Potency [6] | Potency [7] | Potency [8] | Potency [9] | Potency [10] | Potency [11] | Potency [12] | Potency [13] | Potency [14]

CC(NC(=O)CC(=O)O)c1nc2ccccc2c(=O)[nH]1 (centres undefined)
inactive: outcome [1] | outcome [2] | outcome [3] | Potency [4] | outcome [5] | Potency [6] | Potency [7] | Potency [8] | Potency [9] | Potency [10] | Potency [11] | Potency [12] | Potency [13] | Potency [14]

C[C@@H]1O[C@@H](O[C@@H]2[C@@H](O)[C@H](O[C@@H]3[C@@H](O)[C@@H](O)[C@H](O[C@H]4[C@H](OC(=O)[C@]56CCC(C)(C)C[C@H]5C5=CCC7[C@@]8(C)C[C@H](O)[C@H](O[C@@H]9O[C@H](C(=O)O)[C@@H](O)[C@H](O)[C@H]9O)[C@@](C)(CO)C8[C@H](O)C[C@@]7(C)[C@]5(C)CC6)OC[C@H](O)[C@@H]4O)O[C@H]3C)OC[C@H]2O)[C@H](O)[C@H](O)[C@H]1O (some centres undefined)
inactive: max response [1] 2.1% | outcome [2] | outcome [3] inactive [at 9.27 µM] | outcome [4] inactive [at 9.27 µM] | outcome [5] inactive [at 9.27 µM] | activity change, negative = cytotoxicity [6] -3.84% [at 6.55 µM] | activity change, negative = cytotoxicity [7] 1.69% [at 6.55 µM] | activity change, negative = cytotoxicity [8] -21.9% [at 6.55 µM] | activity change, negative = cytotoxicity [9] 7.07% [at 6.55 µM] | activity change, negative = cytotoxicity [10] 9.33% [at 6.55 µM] | activity change, negative = cytotoxicity [11] -1.15% [at 6.55 µM] | activity change, negative = cytotoxicity [12] -4.08% [at 6.55 µM] | activity change, negative = cytotoxicity [13] -1.61% [at 6.55 µM] | activity change, negative = cytotoxicity [14] 3.21% [at 6.55 µM]

C=C1[C@@H]2CC[C@@]3(C)[C@H](c4ccoc4)OC(=O)C[C@]13O[C@H]1CC(=O)C(C)(C)[C@H](CC(=O)OC)[C@]12C
inactive: max response [1] -1.94% | outcome [2] | outcome [3] inactive [at 17.4 µM] | Potency [4] | outcome [5] inactive [at 17.4 µM] | Potency [6] | Potency [7] | Potency [8] | Potency [9] | Potency [10] | Potency [11] | Potency [12] | Potency [13] | Potency [14]

O=C(NC[C@H](O)CN1CCc2ccccc2C1)c1cc(NC2COC2)ncn1
inactive: outcome [1] | max response [2] -2.53% | outcome [2] | Potency [6] | Potency [8] | Potency [9] | Potency [10] | Potency [11] | Potency [12] | Potency [13] | Potency [14]

CC1(C(=O)O)CCCC2(C)C1CCC13CC(CCC21)C1(CO)OC31 (centres undefined)
inactive: max response [1] 2.68% | outcome [2] | outcome [3] | Potency [4] | outcome [5] | Potency [6] | Potency [7] | Potency [8] | Potency [9] | Potency [10] | Potency [11] | Potency [12] | Potency [13] | Potency [14]

CC(NCc1ccc(OCc2cccc(F)c2)cc1)C(N)=O (centres undefined)
inactive: max response [1] 9.7% | outcome [2] | outcome [3] | Potency [4] | outcome [5] | Potency [6] | Potency [7] | Potency [8] | Potency [9] | Potency [10] | Potency [11] | Potency [12] | Potency [13] | Potency [14]

C=C1C(=O)OC2CC(C)=C(C(C)CCCO[C@@H]3O[C@H](CO)[C@@H](O)[C@H](O)[C@H]3O)C(O)C12 (some centres undefined)
inactive: outcome [1] | outcome [2] | outcome [3] inactive [at 17.4 µM] | Potency [4] | outcome [5] inactive [at 17.4 µM] | Potency [6] | Potency [7] | Potency [8] | Potency [9] | Potency [10] | Potency [11] | Potency [12] | Potency [13] | Potency [14]

NCc1c[nH]c(=S)n1C1CCc2c(F)cc(F)cc2C1 (centres undefined)
inactive: max response [1] -6.7% | outcome [2] | outcome [3] | Potency [4] | outcome [5] | Potency [6] | Potency [7] | Potency [8] | Potency [9] | Potency [10] | Potency [11] | Potency [12] | Potency [13] | Potency [14]
